# Bioassay records (PubChem)
# In the library only some 4.5% were active in any assay of this set; here they are far more common.
# DRV1 agonist: qHTS for Agonists of Human Resolvin D1 Receptor DRV1; CHO-K1 GPR32 beta-arrestin PathHunter luminescence, 90 min; zero percent set by DMSO-only wells; activation, % at 76.9 µM; 48,000 tested, 2.5% active; AID 1346428, 2018;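 active = activation of at least 60% and not above a set upper limit, about 1 call in 100 departs from these limits; inconclusive = activation of 40% to 60%, or above that upper limit; inactive = activation under 40%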; note: 0% is about no effect
# Target sequence (O75388 whole entry, looked up): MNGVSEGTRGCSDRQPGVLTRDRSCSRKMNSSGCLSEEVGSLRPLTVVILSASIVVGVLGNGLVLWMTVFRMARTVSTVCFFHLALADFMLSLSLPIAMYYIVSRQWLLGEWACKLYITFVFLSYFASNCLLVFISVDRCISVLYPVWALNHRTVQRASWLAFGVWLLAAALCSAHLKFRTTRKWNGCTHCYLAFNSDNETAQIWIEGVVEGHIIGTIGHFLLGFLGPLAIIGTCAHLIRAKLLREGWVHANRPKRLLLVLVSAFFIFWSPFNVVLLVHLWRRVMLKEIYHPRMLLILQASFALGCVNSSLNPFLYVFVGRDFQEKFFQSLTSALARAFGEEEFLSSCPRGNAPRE
#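 Using DMSO wells as EC0, agonist-induced signal was taken as chemiluminescence from beta-Gal reconstituted upon beta-arrestin recruitment to GPR32 in CHO-K1 cells after 90 min compound treatment.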
# OvCa metastasis: Primary qHTS assay for Inhibitors of ovarian cancer metastasis using an organotypic tumor microenvironment (TME) model | SKOV3ip1-GFP adhesion/invasion on 3D omental model, fluorescence | Potency, µM (doses to about 45.8 µM), for the others: top-dose activity change, negative = inhibition, actives largely listed as inhibitors | 46,000 tested, 0.1% active;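 note: potency is the fitted concentration of half-maximal effect; plate controls were DMSO wells for no effect and tomatine positive control wells for full effect; nearly all actives have a fitted effect of over 65% in size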
#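 A 3D layer of primary human omental fibroblasts, mesothelial cells, fibronectin and collagen I, grown 48 hr, received SKOV3ip1-GFP cells in serum-free medium plus compounds at 0.36-46 umol/L. After 2 hr RT and 16 hr 37 C, fixed adherent GFP cells were counted; normalized to DMSO and tomatine.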
# HTT promoter inh: Primary qHTS for Identification of Small Molecule Inhibitors of Huntingtin Promoter Activity | 48,000 tested, 0.93% active | HEK293 HTT promoter firefly luciferase reporter, 24 h | Potency, µM (doses to about 57.5 µM), for inactives: top-dose activity change, negative = inhibition, most hits filed as inhibitors | AID 1508623, 2021; note: potency is the fitted concentration of half-maximal effect; nearly all actives have a fitted effect of over 50% in size
#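 Firefly luciferase signal from promoter-reporter HEK293 cells was scaled between vehicle (0%) and zero RLU (-100%). Compounds were tested at final concentrations of up to 57.5 uM over 24 h at 37 degrees C. PTC124 at 50 uM final served as control inhibitor.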
# NTMT1 inh: Primary qHTS for Inhibitors of N-terminal methyltransferase 1 (NTMT1): MTaseGlo Assay. N-terminal Xaa-Pro-Lys N-methyltransferase 1 (Homo sapiens), Q9BV86. NTMT1 MTase-Glo SAH luminescence, purified enzyme. Potency, µM (top dose mostly 114 µM), for inactives: top-dose activity change, negative = inhibition, most hits filed as inhibitors. 59,000 tested, 2.5% active. AID 1645870, 2021;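 note: potency is the fitted concentration of half-maximal effect; plate controls were DMSO vehicle for no effect and no enzyme for full effect; nearly all actives have a fitted effect of over 65% in size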
# Target sequence (Q9BV86 whole entry, looked up): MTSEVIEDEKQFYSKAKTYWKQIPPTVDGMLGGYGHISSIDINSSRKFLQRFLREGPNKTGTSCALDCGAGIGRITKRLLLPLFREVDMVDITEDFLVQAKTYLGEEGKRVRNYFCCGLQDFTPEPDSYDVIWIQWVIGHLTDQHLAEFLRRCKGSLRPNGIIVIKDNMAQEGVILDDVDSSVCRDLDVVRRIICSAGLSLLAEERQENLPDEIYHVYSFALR
# HTT-AS promoter: Primary qHTS for Identification of Small Molecule Activators of Huntingtin-Antisense Promoter Activity; HEK293 HTT-AS promoter firefly luciferase reporter, 24 h; response scale: percent change from vehicle, -100% = no light; Potency, µM (doses to about 57.5 µM), for inactives: at the top dose activity change, positive = activation, most hits filed as activators; 48,000 tested, 0.24% active; AID 1508624, 2021; note: potency is the fitted concentration of half-maximal effect; nearly all actives have a fitted effect of over 55% in size
#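 Quantitative HTS used concentration series of up to 57.5 uM final on HEK293 luciferase reporter cells, 24 h at 37 degrees C. Readout was Dual-Glo firefly luminescence.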
# Active calls of the source: *; i = inactive; ? = inconclusive; . = not tested or not shown; ! = a repeat was not active; [ ] = dose if it differs, or a comment. Unless noted, calls come from the whole dose curve; as a rule, active = well fitted curve in the direction sought with a large enough effect; inconclusive = small, poorly fitted or top-dose-only effect, or another doubt; inactive = no such curve, though single readings can be large; an effect the other way counts as inactive or inconclusive.
SMILES,DRV1 agonist,OvCa metastasis,HTT promoter inh,NTMT1 inh,HTT-AS promoter
CCOC(=O)C1CCCN(C(=O)c2cc3c(=O)[nH]c4ccc(C)cc4c3s2)C1 (stereo not given),29,i,-30%,4%,-17%
CC(=O)N1CCCc2cc(S(=O)(=O)N3CCCC(C(=O)N4CCN(c5ccccc5F)CC4)C3)ccc21 (stereo not given),41,2%,10µM*,-2%,-34%
Cn1c(=O)c2c(ncn2CCO)n(C)c1=O,1,.,1%,12%[57.5 µM],-15%
Cc1cc(C)cc(NC(=O)Cn2c(=O)n(CC(=O)NCCc3ccccc3)c(=O)c3ccccc32)c1,49,1%,-9%,1%,-42%
COc1cc2c(C(=O)Nc3ccc(C)cc3Br)cn(C)c(=O)c2cc1OC,5,0%,-9%,16%,-15%
Cc1ccc2c(c1)N(C(=O)Nc1cccc(C)c1C)CCO2,-25,-4%,-23%,8%,-26%
O=C1COc2ccc(-c3cc(-c4ccc(F)cc4)c4c(n3)-c3ccccc3OC4)cc2N1,3,i,-9%,4%,-12%
CCCCCCCC/C=C\CCCCCCCC(=O)NCCc1ccc(O)c(O)c1,-8,.,.,.,.
CCCOc1ccc(CNC(=O)CCCn2ncn3c(cc4sc(CC)cc43)c2=O)cc1,7,2%,?,-4%,-68%
Cc1ccc(S(=O)(=O)Nc2cc3c(cc2C(=O)Nc2nc(-c4ccccc4)cs2)OCO3)cc1,.,.,.,-16%,.
COCCOC(=O)C1=C(C)NC(C)=C(C(=O)OC(C)C)C1c1cccc([N+](=O)[O-])c1 (stereo not given),-29,.,-3%,-11%[57.5 µM],-3%
Cc1cc(Br)ccc1NC(=O)C(Cc1ccccc1)NS(=O)(=O)c1ccc(Br)s1 (stereo not given),65*,i,-30%,1%,-27%
CN(c1ccccc1)S(=O)(=O)c1nnc(NC(=O)c2ccco2)s1,93*,4%,10%,9%,-1%
Cc1ccc(-n2ncc3c(NCCc4ccccc4)ncnc32)cc1C,8,-1%,21%,-2%,?
Cc1cc(-c2nnc3n2CCCCCC3)c(C)n1-c1ccccc1,.,.,.,12%,.
CCOC(=O)N1CCc2c(sc(NCc3ccc(OCC)cc3)c2C(=O)Nc2ccc(OC)cc2OC)C1,?,0%,10µM*,7%,-82%
COC(=O)CN1C(=O)CSc2ccc(S(=O)(=O)Nc3ccc(Cl)cc3C)cc21,-8,9%,.,.,.
Cc1nc2cc(-c3ccc(Cl)cc3)nn2c(C)c1CCC(=O)N1CCN(c2ccccc2)CC1,0,i,1µM*,-9%,-75%
Ic1ccc(N2CCN(Cc3c[nH]c4ncccc34)CC2)cc1,76*,.,.,.,.
COc1ccc(-c2noc(CC(=O)Nc3ccc(F)cc3F)n2)cc1,-11,12%,-7%,11%,-25%
CC(=O)N1c2ccc(S(=O)(=O)NCC3CCC(C(=O)Nc4cccc(F)c4)CC3)cc2CC1C (stereo not given),64*,0%,?,5%,-52%
Cc1cccc(C)c1NC(=O)CN(C)S(=O)(=O)c1ccc2[nH]c3c(c2c1)CCCC3,62*,-12%,-23%,?,-38%
Cc1ccccc1NC(=O)Cn1c(=O)n(CCCC(=O)NCc2ccc3c(c2)OCO3)c(=O)c2ccccc21,-6,i,-3%,89µM*,1%
COc1ccc(C(=O)CC(=O)O)c2c1C=CC(C)(C)O2,.,.,.,1%[57.5 µM],.
COc1cc(OC)cc(-c2cc3nc(C)c(CCC(=O)NCCc4cccc(C)c4)c(C)n3n2)c1,-7,i,?,9%,-71%
SMILES,DRV1 agonist,OvCa metastasis,HTT promoter inh,NTMT1 inh,HTT-AS promoter
Cc1cccc(/C=C/c2onc(C)c2S(=O)(=O)N2CCC(C(=O)N3CCCCC3)CC2)c1,-18,4%,?,5%,-33%
CCn1c(=O)c(-c2ccc(Cl)cc2Cl)cc2cnc(Nc3ccc(N4CCNCC4)c(F)c3)nc21,.,.,.,50µM*!,.
Cc1ccc(-n2nc(C)c(C(=O)NCCCN3CCN(c4ccc(F)cc4)CC3)c2-n2cccc2)cc1,?,-19%,?,6%,-53%
CCOc1ccc(OCC)c(NC(=O)C(NS(=O)(=O)c2ccc(Br)s2)c2ccccc2)c1 (stereo not given),85*,i,-7%,4%,-26%
COc1ccccc1CCNS(=O)(=O)c1ccc(N2CCCCS2(=O)=O)cc1,9,-2%,?,-6%,-17%
CCC(=O)N1CCc2cc(S(=O)(=O)CCC(=O)Nc3ccc(OC(F)(F)F)cc3)ccc21,65*,10%,?,8%,-25%
Cc1cccc(OCC(=O)Nc2ccc(-c3nc4cc(C)ccc4o3)c(O)c2)c1,-6,-7%,110%,12%,0.5µM*
Cc1cc(OCCCS(C)(=O)=O)cc(C)c1-c1cccc(COc2ccc3c(c2)OC[C@H]3CC(=O)O)c1,.,-9%,-34%,79µM*!,-28%
COc1cc(Cl)c(C)cc1NC(=O)C1CCCN(c2ncnc3onc(-c4ccc(F)cc4)c23)C1 (stereo not given),-17,0%,?,3%,-23%
Cc1ccc(-n2ncc3c(Nc4ccc(Oc5ccccc5)cc4)ncnc32)cc1,19,-9%,-6%,10%,0%
COc1ccc(-c2nnc(SCC(=O)N(C)C3CCCCC3)o2)cc1OC,5,-24%,0%,-5%,-7%
CCOc1ccccc1Nc1sc(C(=O)c2ccccc2)c(N)c1C(=O)Nc1ccc(F)cc1,-51,-11%,?,4%,-8%
Clc1cccc(-n2ncc3c(NC4CCCCC4)ncnc32)c1,109*,-27%,-27%,?,?
O=C1CCc2ccc(OCCCCN3CCN(c4cccc(Cl)c4Cl)CC3)cc2N1,90*,-11%,-9%,9%,-10%
COc1ccccc1CNC(=O)Cn1c(=O)oc2cc(S(=O)(=O)N3CCC(C)CC3)ccc21,78*,-9%,?,-7%,-25%
CC(C)CC(O)C(=O)Nc1cc(C(F)(F)F)ccc1Cl (stereo not given),.,.,.,1%,.
CCOc1cc(C(Nc2cc(C)ccn2)c2ccc3cccnc3c2O)ccc1OC (stereo not given),2,i,35µM*,4%,-39%
CCn1c2ccccc2c2nnc(N3CCN(c4cccc(C)c4C)CC3)nc21,-18,-9%,-1%,-1%,-2%
